Source: PubChem (The Scripps Research Institute Molecular Screening Center)
The list is not random: actives were taken first. Their share in the collection is about 3.5%.
GPR151 ag = activates the human receptor GPR151; activation, % at 11.2 µM; AID 1508602; Q8TDV0; 1% of 650,000 active; PathHunter beta-arrestin GPR151 cells, luminescence; in the data active = activation above about 4.9%;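 note: 0% = median of compound wells and 100% = cells with positive control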
Target sequence (Q8TDV0 whole entry, looked up): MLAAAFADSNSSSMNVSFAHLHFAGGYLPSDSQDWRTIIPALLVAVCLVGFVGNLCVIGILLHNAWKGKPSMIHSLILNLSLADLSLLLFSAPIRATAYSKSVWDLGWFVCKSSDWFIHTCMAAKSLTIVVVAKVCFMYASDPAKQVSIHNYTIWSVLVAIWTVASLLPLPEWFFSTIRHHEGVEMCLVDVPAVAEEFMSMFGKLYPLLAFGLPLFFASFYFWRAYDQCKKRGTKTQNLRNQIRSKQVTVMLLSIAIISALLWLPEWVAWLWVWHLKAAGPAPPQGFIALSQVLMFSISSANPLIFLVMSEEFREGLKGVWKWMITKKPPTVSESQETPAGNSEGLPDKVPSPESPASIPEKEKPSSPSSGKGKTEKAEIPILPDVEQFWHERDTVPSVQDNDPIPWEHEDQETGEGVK
MITF inh = inhibitors of human MITF | O75030 | inhibition, % at 2.6 µM | AlphaScreen MITF homodimerization, bead proximity signal | 0.91% of 650,000 active; in the data active = inhibition above about 50%;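 note: 0% = vehicle wells with protein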
FBW7 activator = human FBW7 E3 ligase activation, primary screen | AlphaScreen FBW7–phospho-cyclin E peptide binding, activator screen | normalized activity (activation), % at 26.1 µM | 0.13% of 650,000 active | AID 1259310; in the data active = normalized activity above about 1.9%;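 note: purified mutant Fbw7 with reduced substrate affinity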
TEAD-YAP inh = TEAD-YAP interaction inhibition | HEK-TIYL cells, TEAD-Gal4/YAP UAS-luciferase luminescence | inhibition, % at 9.12 µM | 1.4% of 640,000 active | AID 1259422; in the data active = inhibition above about 32%;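 note: 0% = median of test compound wells and 100% = reference inhibitor wells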
MITF confirm = human MITF inhibition, confirmation | AID 1259372 | AlphaScreen MITF homodimerization, biotin/His-MITF beads | 16% of 4,700 active | inhibition, % at 2.6 µM | shares compounds with MITF inh;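 active = inhibition above a cutoff derived from the DMSO control wells, cut at about 28% in these data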;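 note: 0% = MITF dimer wells with DMSO only; inhibitors lower the bead chemiluminescence by keeping MITF from dimerizing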
AlphaScreen DR = counter-screen: compounds optically interfering with AlphaScreen | AlphaScreen optical interference counterscreen, cell-free | shares compounds with MITF inh | AID 1259373 | 6% of 480 active | IC50, µM; call rule not given here
AlphaScreen intf2 = AlphaScreen optical interference, counter-screen; shares compounds with MITF inh; LysRS AlphaScreen counterscreen, signal interference, triplicate; inhibition, % at 2.6 µM; 7.6% of 4,700 active; AID 1259376;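 active = inhibition above a cutoff derived from the DMSO control wells, cut at about 30% in these data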
* marks the source's active call; other numbers are inactive results; . = no result given; ! = not active in a repeat.

SMILES	GPR151 ag	MITF inh	FBW7 activator	TEAD-YAP inh	MITF confirm	AlphaScreen intf2	others
CCc1nc2ccccc2c(NC(=O)CN2CCCC2)c1C	1	65*	0	8	-14	-3
COC(=O)c1cc(COC(=O)c2cccc(S(=O)(=O)NCc3ccccc3)c2)oc1C	0	11	0	-5	.	.
COc1ccccc1C(=O)Nc1ccc(C2(C#N)CCCC2)cc1	-1	65*	0	-43	10	6
O=C(O)CCCCC1SCC2NC(=O)NC21 (stereo not given)	-1	122*	0	-2	124*	101*
CCN1CCN(CCCOc2ccc(C)cc2Cl)CC1	0	68*	0	-6	12	14
COc1ccc(NC(=O)C(C)Oc2cccc(Br)c2)c([N+](=O)[O-])c1 (stereo not given)	1	13	0	0	.	.
COc1ccccc1COCC(O)CNCc1ccncc1 (stereo not given)	0	70*	0	3	8	15
CN(CCn1ccnc1)c1nc2nonc2nc1NCc1ccccc1	2	6	0	0	.	.
CCOc1ccc(OCC(O)CNC2CCN(Cc3ccccc3)CC2)cc1 (stereo not given)	1	-1	0	5	.	.
c1coc(CNCCOc2ccc3ccccc3c2)c1	-1	87*	0	-10	16	26
Cc1ccc2c3c(ccc2n1)NC1=C(C(=O)CCC1)C3c1ccccn1 (stereo not given)	0	63*	0	-19	-3	5
Cc1c(Cl)ccc(OCCOCCN2CC(C)OC(C)C2)c1C (stereo not given)	0	32	0	-14	.	.
CCc1ccc(C2NC(=O)NC(C)=C2C(=O)OCCOC(C)C)cc1 (stereo not given)	1	-8	0	-2	.	.
O=C(CNCCN1CCOCC1)Nc1ccc(OC(F)(F)F)cc1	-1	60*	1	0	-2	-10
CCOc1ccc(C(=O)NC(=S)Nc2ccc(S(N)(=O)=O)cc2)cc1	-1	53*	1	10	-10	-7
Cc1ccc(Cl)cc1NS(=O)(=O)c1cccc2nsnc12	0	-3	0	-4	.	.
NC(=O)CSc1ccc(-c2ccccn2)nn1	0	82*	0	-3	73*	94*
O=[N+]([O-])c1ccc(CN2CCN(C/C=C/c3ccccc3)CC2)o1	-1	65*	0	7	27	11
COc1cccc(C(c2sc3nc(C)nn3c2O)N2CCC(C(N)=O)CC2)c1 (stereo not given)	0	-1	0	6	.	.
Cc1cccc(NCc2ccc(O)c3ncccc23)n1	0	74*	-1	6	53*	91*
Nc1nc(NCCO)cc(Nc2ccncn2)n1	1	4	0	-9	.	.
COc1cc(C(=O)N2CCN(Cc3cccc(F)c3)CC2)cc(OC)c1OC	-1	54*	0	-3	7	2
C=CCc1cc(OC)ccc1OCCCN1CCN(C)CC1	0	82*	0	4	0	-3
O=C(CC(=O)c1ccco1)Nc1cc(Cl)ccc1Cl	-1	56*	0	-20	0	15
Cc1ccc(C(C)C)c(OCCNCc2ccco2)c1	-1	55*	0	-5	5	9
SMILES	GPR151 ag	MITF inh	FBW7 activator	TEAD-YAP inh	MITF confirm	AlphaScreen intf2	others
COc1cccc(CN2CCN(Cc3cccc(OC)c3OC)CC2)c1OC	0	74*	0	-2	6	10
Cc1ccc(NCC(O)Cn2c3ccccc3c3ccccc32)cc1C (stereo not given)	-1	5	0	-10	.	.
CCc1cccc(CC)c1NC(=O)CSc1nc2ccc(NC(=O)c3ccc(Cl)cc3Cl)cc2s1	2	1	0	-6	.	.
O=C(/C=C/c1cccs1)N1CCN(c2ccc(-c3ccccn3)nn2)CC1	1	56*	-1	-8	104*	101*
Cc1ccc(S(=O)(=O)Nc2cc(Cl)c(O)c3ncccc23)cc1	-1	22	-1	4	.	.
C=CCc1cc(Cl)ccc1OCCCN1CCOCC1	4	71*	0	11	-1	7
COc1ccc(C(=O)CSc2ncn[nH]2)cc1C	0	69*	0	-15	7	15
O=C(C(c1ccccc1)c1ccccc1)N1CCN(Cc2ccncc2)CC1	-1	62*	0	4	-8	-10
c1ccc(CSc2ccc(-c3ccccn3)nn2)nc1	-2	86*	-2	-10	96*	100*
CCOc1ccccc1/C=C1\N=C(c2ccc(C)cc2)OC1=O	0	12	0	-6	.	.
O=S(=O)(/C=C/c1ccccc1)N1CCN(CC(O)COc2ccccc2F)CC1 (stereo not given)	-1	60*	0	2	2	8
Cc1[nH]c(=O)[nH]c1C(=O)CCCCC(=O)OCC(=O)Nc1ccccn1	0	116*	-1	-3	118*	97*
Clc1ccccc1OCc1nc(-c2ccccn2)no1	-7	13	0	-27	.	.
Oc1c(Cl)cc(Cl)c2cccnc12	-1	-4	0	2	.	.
O=C(Cn1cc2c(n1)CCCC2)N1CCN(c2ccccc2)CC1	3	61*	1	3	8	13
CSc1nnc(CSc2nc(C)cc(C)n2)n1C	1	6	0	-14	.	.
COc1ccc(N2C(=O)CC(S/C(N)=N/N=C/c3c(O)ccc4ccccc34)C2=O)cc1 (stereo not given)	0	4	-1	-9	.	.
COc1ccc(S(=O)(=O)N2CCc3ccccc3C2)cc1I	0	10	0	9	.	.
CC(=O)Nc1ccc(Nc2nc(Nc3nccc4ccccc34)ncc2C)cc1	0	3	0	8	.	.
CN(C)CCCCOc1ccc([N+](=O)[O-])cc1	1	77*	0	5	5	-1
Fc1ccc(N2CCN(Cc3ccccn3)CC2)cc1	1	63*	0	0	14	42*
Cc1cc(O)c(CN2CCN(S(=O)(=O)c3ccccc3[N+](=O)[O-])CC2)cc1C(C)C	0	-4	0	8	.	.
Cc1ccc(CS(=O)(=O)c2ccc(C(=O)N3CCN(c4ccccc4)CC3)cc2[N+](=O)[O-])cc1	-2	18	1	6	.	.
O=C(NCCN1CCOCC1)C1CCN(Cc2ccc(Cl)c(Cl)c2)CC1	-1	69*	1	-2	-5	-1
COc1ccc(-c2nc3s/c(=C\c4ccccc4F)c(=O)n3n2)cc1	0	2	0	-6	.	.
O=C(O)c1cc(-c2ccc(/C=C3\Sc4ccccc4C3=O)o2)ccc1Cl	0	19	0	-2	.	.
